High-throughput results as filed in PubChem.
Cruzain Triton: qHTS Assay for Promiscuous and Specific Inhibitors of Cruzain (with detergent); 0.43% of 200,000 active; purified cruzain, Z-FR-AMC fluorescence, 0.01% Triton; Potency, µM, for inactives: max response, negative = inhibition, hits mostly inhibitors; Cruzipain (Trypanosoma cruzi), P25779;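 also: plate controls were neutral wells for no effect and buffer without enzyme for full effect; nearly all actives have a fitted effect of over 40% in size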
Target sequence (P25779 123-467 limits assumed): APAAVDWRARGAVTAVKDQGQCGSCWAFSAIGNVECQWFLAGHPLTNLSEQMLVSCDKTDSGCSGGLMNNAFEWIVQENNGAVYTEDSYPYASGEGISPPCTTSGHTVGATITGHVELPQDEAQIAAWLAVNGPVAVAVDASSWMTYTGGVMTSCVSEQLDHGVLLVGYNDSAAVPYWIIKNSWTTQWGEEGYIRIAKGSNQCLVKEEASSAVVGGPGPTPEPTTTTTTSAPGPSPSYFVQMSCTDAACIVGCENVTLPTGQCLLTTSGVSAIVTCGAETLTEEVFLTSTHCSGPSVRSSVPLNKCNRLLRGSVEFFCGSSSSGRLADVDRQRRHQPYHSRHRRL
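Purified cruzain (1.5 nM final) was preincubated with compounds for 15 min at room temperature in 100 mM sodium acetate pH 5.5, 5 mM DTT, 0.01% Triton X-100. Reaction started with 2 uM Z-FR-AMC; AMC fluorescence change over 60 s gave activity.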
Cruzain inh noDet: qHTS Assay for Promiscuous and Specific Inhibitors of Cruzain (without detergent). Cruzipain (Trypanosoma cruzi), P25779. purified cruzain, Z-FR-AMC fluorescence, no detergent. Potency, µM, without a hit: max response, negative = inhibition, most hits filed as inhibitors. 2.3% of 200,000 active. AID 1476, 2009;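 also: plate controls were enzyme without inhibitor for no effect and buffer without enzyme for full effect; nearly all actives have a fitted effect of over 40% in size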
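Purified cruzain at 1.5 nM, pre-incubated 15 min with compound at room temperature in 100 mM sodium acetate pH 5.5, 5 mM DTT, 0.00005% Triton X-100. Reaction started with 2 uM Z-FR-AMC; AMC fluorescence increase over 60 s gives rate.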
NS1 function inh: qHTS Assay for Inhibitors of Influenza NS1 Protein Function; Potency, µM (series often up to 46.1 µM), without a hit: top-dose activity, positive = more growth; 0.4% of 270,000 active; AID 2326, 2010; calls by dose curve; also: actives are rising curves; nearly all actives have a fitted effect of over 50% in size
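Read-out: OD600 growth recovery of NS1-expressing budding yeast. Cells grown overnight at 30C in -URA glucose medium, washed, resuspended and diluted 1:100 in 2% galactose assay medium, pH 6.0. Same strain lacking NS1 served as positive control.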
Starred values were filed as active, the others as inactive; ? = inconclusive; . = no result shown. This excerpt belongs to a sample that is enriched for hits. Unless noted, calls follow the shape of the dose curve; as a rule, active = well fitted curve in the direction sought with a large enough effect; inconclusive = small, poorly fitted or top-dose-only effect, or another doubt; inactive = no such curve, though single readings can be large; an effect the other way counts as inactive or inconclusive. Potency is read from the fitted curve at half-maximal effect.

SMILES	Cruzain Triton	Cruzain inh noDet	NS1 function inh
COc1cccc(N=Nc2c(N)[nH]n3c(=O)cc(-c4ccccc4)nc23)c1	0.1%	12.6µM*	4.3%
COc1ccccc1C(=O)Nc1cccc(C(=O)OCc2cc(=O)n3nc(C4CC4)sc3n2)c1	1.3%	5.1%	.
COc1ccc(S(=O)(=O)N(CCO)c2ccccc2CN(C)CC=Cc2ccc(Cl)cc2)cc1	-0.8%	?	.
CCOc1ccc2nc(/N=C/c3nc(-c4ccc(Br)cc4)oc3O)sc2c1	1.6%	7.94µM*	2.0%
COc1ccc(CCNC(=O)C(C)n2c(=O)cc(-c3ccccc3)c3c(C)nn(C)c32)cc1OC (stereo not drawn)	-5.5%	?	.
CCOc1ccc(NC(=O)c2c(NC(=O)c3ccccc3F)sc3c2CCC3)cc1	0.5%	0.5%	.
COc1ccc(NC(=O)C(NC(=O)/C=C\c2ccc3c(c2)OCO3)c2ccc(OC)cc2)cc1 (stereo not drawn)	-4.1%	?	.
Cc1onc(-c2c(F)cccc2Cl)c1C(=O)Nc1sc2c(c1C#N)CCC(C(C)(C)C)C2 (stereo not drawn)	-4.3%	10µM*	4.4%
COc1ccc(-c2csc3nc(C)n(-n4cccc4)c(=O)c23)cc1OC	-4.7%	8.4%	-7.4%
O=C1CC(=O)N(c2ccc(Cl)cc2)C(=O)N1	.	.	26.8%
CCn1c2ccccc2c2cc(/C=N/NC(=O)c3ccc(O)cc3)ccc21	?	25.1µM*	?
CCCS(=O)(=O)c1nc(S(=O)(=O)c2ccc(C)cc2)c(NCC(C)C)s1	-8.8%	-8.5%	.
C/C(=N\N=C1/NC(=O)C(C)S1)c1ccc([N+](=O)[O-])cc1 (stereo not drawn)	25.1µM*	15.8µM*	-20.7%
Nc1ccc(Nc2ccccc2N)cc1	-9.1%	25.1µM*	13.5%
Oc1ccc(CN2CCCc3ccccc32)c2cccnc12	-5.7%	25.1µM*	-55.2%
COc1ccc(NC(=O)c2oc3ccccc3c2NC(=O)Cc2coc3c(C)c(C)ccc23)cc1	-4.3%	?	.
Cc1ccccc1OC[C@H](O)CO	2.1%	2.7%	.
O=S(=O)(Nc1ccc2c(c1)nc1n2CCN(Cc2ccccc2)C1)c1ccc(Cl)cc1	-3.4%	25.1µM*	8.3%
COc1ccccc1OCC(=O)NCC1(N2CCOCC2)CCCCC1	-1.0%	-8.4%	.
O=c1c2ccccc2nc2n1CCC2	?	12.6µM*	?
CN(CC(=O)NC1CCCCCC1)S(=O)(=O)c1ccc(F)cc1	.	.	9.1%
COc1cccc(CSc2nc3cc(OC)c(OC)cc3c3nc(CCn4nc(C)cc4C)nn23)c1	-1.5%	-3.5%	.
Cc1ccc(S(=O)(=O)NCC(c2ccc(N(C)C)cc2)N2CCc3ccccc32)cc1 (stereo not drawn)	-3.6%	-4.1%	.
CCN(C(=O)Cn1c(C(=O)OC)cc2sccc21)c1cccc(C)c1	-5.8%	-8.6%	.
C/C(=N\NC(=S)NC(C)C)c1ccc(Cl)s1	-11.3%	-9.6%	-30.5%
SMILES	Cruzain Triton	Cruzain inh noDet	NS1 function inh
COc1ccc(NC(=O)C(C)n2nnc3sc(-c4ccccc4)cc3c2=O)cc1Cl (stereo not drawn)	-12.4%	25.1µM*	.
COC(=O)c1ccc(CSc2nc3c([nH]c4ccccc43)c(=O)n2-c2cccc(OC)c2)o1	-3.2%	25.1µM*	.
CCCCNc1nc(C)nc2c1nc(C)n2CCC	1.3%	1.0%	.
O=C(NC(=S)Nc1ccccc1N1CCCC1)c1ccccc1[N+](=O)[O-]	-6.3%	2.5%	9.7%
CC1CCN(S(=O)(=O)c2ccc3c(c2)N(CC(=O)O)C(=O)CO3)CC1	1.1%	-0.2%	.
Cc1ccc(S(=O)(=O)N2CCCOC2CNC(=O)C(=O)NCCc2c[nH]c3ccccc23)cc1 (stereo not drawn)	-5.5%	?	?
Cc1cc(C)c2oc(-c3ccc(C)c(NC(=S)NC(=O)c4cccs4)c3)nc2c1	6.4%	7.94µM*	12.4%
Cc1ccc(S(=O)(=O)N(C)c2ccc(OCC(=O)Nc3nc4c(ccc5ccccc54)s3)cc2)cc1	-0.7%	3.98µM*	0.5%
COc1cccc(-n2c(SCC(=O)Nc3cccc(Cl)c3)nc3c(oc4ccccc43)c2=O)c1	-2.6%	12.6µM*	.
CCCCC/C=C\C/C=C\CCCCCCCCCC(=O)NC(C)C(=O)O (stereo not drawn)	1.5%	26.5%	.
COCCCn1c(SCC(=O)Nc2ccc(OC)cc2)nc2c(sc3ccccc32)c1=O	1.4%	-3.3%	.
COc1ccc(/C(C)=N/N=C(\C)c2ccc(OC)cc2OC)c(OC)c1	-6.5%	-1.1%	3.2%
CC(C)C(=O)OC1=CN(Cc2ccccc2)S(=O)(=O)c2ccccc21	-7.0%	-14.4%	.
Cc1[nH][nH]c(=O)c1C(c1c(C)[nH][nH]c1=O)c1cn(C)c2ccccc12	.	.	1.1%
O=C(Nc1ccc2nc(-c3cccs3)[nH]c2c1)c1ccco1	-22.0%	20µM*	0.9%
CCOC(=O)c1cccc(NC(=O)/C=C/c2ccc3c(c2)OCO3)c1	-8.0%	-10.7%	-4.7%
N=C1/C(=C/c2cccn2CCOc2ccccc2)C(=O)N=C2SC=C(c3ccccc3)N12	-0.2%	6.31µM*	14.6%
O=C(NCCC1=CCCCC1)c1ccc2c(c1)N(Cc1ccc(Cl)cc1)C(=O)c1ccccc1S2(=O)=O	-1.3%	31.6µM*	.
COc1ccc(C(C[N+](=O)[O-])c2c(-c3ccccc3)cc3ccccn23)c(OC)c1 (stereo not drawn)	-6.4%	?	5.6%
Cc1ccc(CNc2ncnc3c2c(-c2ccccc2)cn3-c2cccc(Cl)c2)cc1	0.2%	3.3%	.
COc1ccc(-c2csc3nc(-c4cccnc4)nc(N4CCC(C(N)=O)CC4)c23)cc1OC	25.1µM*	?	-15.6%
COc1cc(-c2noc(-c3ccc(NC4CCCC4)c([N+](=O)[O-])c3)n2)cc(OC)c1OC	-4.9%	?	.
Cc1oc2ccc(O)c(CN3CCOCC3)c2c1C(=O)Nc1ccc(C(C)C)cc1	-7.0%	-9.2%	.
O=C1CN(C(=O)COC(=O)c2cccc(OCc3ccccc3)c2)c2ccccc2N1	-8.2%	15.7%	-38.1%
N#Cc1c(NC(=O)CCN2C(=O)c3ccccc3C2=O)oc(-c2ccccc2)c1-c1ccccc1	-2.7%	?	2.9%
SMILES	Cruzain Triton	Cruzain inh noDet	NS1 function inh
CCC(=O)N/N=C/c1ccc(-c2ccc([N+](=O)[O-])cc2)o1	.	.	-4.3%
COc1ccc(C2c3[nH]c4ccccc4c3CCN2C(=O)CCC2CCCC2)cc1 (stereo not drawn)	4.4%	15.8µM*	.
CCOC(=O)c1c(-c2cccc([N+](=O)[O-])c2)csc1NC(=O)CCCOc1ccccc1	-3.8%	31.6µM*	-12.3%
CCCCCOc1ccc(N2C(=O)CC(N(O)c3ccccc3)C2=O)cc1 (stereo not drawn)	-1.1%	25.1µM*	?
CN(C)c1ccc(NC(=O)c2sc(SCC(=O)Nc3nccs3)nc2N)cc1	-7.1%	?	10.3%
CC1CCCN(C(=O)CSc2c3c(nc4cc(Cl)ccc24)CCCC3)C1 (stereo not drawn)	-8.3%	-5.2%	.
